The values that follow come from PubChem BioAssay AID2685 (National Center for Advancing Translational Sciences (NCATS), 2010).

Screen size: about 320,000 compounds; about 2,100 (0.66%) were called active. Roughly 53% stayed inconclusive and do not appear here. This is one part of a sample in which actives are shown more often than they occur. The call rests on the fitted dose curve; in most records, active means well fitted inhibition curve with a large enough effect in the signal ratio, with a control signal flat (not every such curve was filed as active); inconclusive means small, poorly fitted or top-dose-only effect, or effect the other way, or a change in a side signal; inactive means flat fitted curve, though single readings scatter; the % refers to the signal ratio.
Potency means the concentration at half of the fitted maximal effect.

The assay can be described thus: qHTS Assay for Lipid Storage Modulators in Drosophila S3 Cells.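 On cell number change: cells counted by Cell Tracker Red CMTPX staining in the red channel.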 On lipid storage change, negative = inhibition: on the % scale 0 is the no-effect control and ±100 the full control effect. Conditions: BODIPY lipid droplet fluorescence, 18-24 h, cells fed with added oleic acid; cell number change: measured here: cell count max response; series mostly up to 46.1 µM; lipid storage change, negative = inhibition: at the top concentration. The method, boiled down: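 Laser-scanning cytometry quantifies lipid droplet accumulation (500–530 nm total intensity; droplet/cell object ratio) in oleic acid-fed (400 uM added) Drosophila S3 cells treated with a concentration series. 20 uM Triacsin C defined 100% inhibition.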
Turning to `C=CCNC(=S)NNC(=O)C(CC(C)C)CC(C)O` (centres undefined), the “lipid storage change, negative = inhibition” value is -5.62% (inactive) and the cell number change is 1.94%. On to `O=C1c2ccccc2C(=O)N1c1cccnc1`, for which the Potency was 25.9 µM (active) and the cell number change was -5.37%. For the molecule `COC(=O)c1ccncc1C(=O)Nc1ccc(Oc2ncc(C(F)(F)F)cc2Cl)cc1`, the “lipid storage change, negative = inhibition” value was -11.6% (inactive) and the cell number change is -10.1%. With `CCOc1cc(/C=C2\SC(=Nc3ccc(F)cc3)N(c3ccc(F)cc3)C2=O)ccc1OCC(=O)O`, the “lipid storage change, negative = inhibition” value is 11.8% (inactive) and the cell number change is -5.36%.

Consider `O=C(O)C1CC=CCC1C(=O)Nc1cccc(F)c1` (centres undefined), for which the outcome was inactive. In the case of `S=c1[nH]nc(CN2CCCCC2)n1Cc1ccccc1`, the molecule was classed as inactive and the cell number change is -2.92%. As for `COc1ccc(N(Cc2cc3ccc(C)cc3[nH]c2=O)C(=O)c2ccco2)cc1`, the call was inactive and the cell number change was found to be 1.12%.

With `Cc1cc(C(=O)OCC(=O)NC2CCC(C)CC2)c(C)o1` (centres undefined), the molecule was called inactive and the cell number change was 1.2%.

As for `Cc1ccc(C(=O)Nc2ccccc2C(=O)NC(Cc2c[nH]c3ccccc23)C(=O)O)cc1` (centres undefined), the “lipid storage change, negative = inhibition” value was -2.03% (inactive) and the cell number change was 14.2%. Consider `Cc1cccc(N2CC(C(=O)NCCC3=CCCCC3)CC2=O)c1C` (centres undefined), for which the molecule was classed as inactive. Take `O=C(COc1ccccc1Br)N1CCNC1=O`: the “lipid storage change, negative = inhibition” value is 10.5% (inactive) and the cell number change was -13%. On the same counts, the results for `Cc1ccccc1-n1ncc2c1CC(C)(C)CC2NC(=O)CCN1CCCCC1=O` (centres undefined) are -16.5% (inactive) and -9.29%. On to `COc1ccc2c(c1)c(/C=C/c1cc[n+](C)cc1)cn2C`, for which the “lipid storage change, negative = inhibition” value is -25.3% (inactive). Take `O=S(=O)(Nc1ccc(Cl)cn1)c1ccccc1`: the “lipid storage change, negative = inhibition” value is -4.96% (inactive) and the cell number change is 14.4%. On the same counts, the results for `O=[N+]([O-])c1ccc(NC(=S)N2CCOCC2)cc1` are -4.46% (inactive) and -10.6%. On the same counts, the results for `CC(=O)NC(c1ccco1)c1cc(F)c2cccnc2c1O` (centres undefined) are -4.42% (inactive) and -4.72%. Regarding `Cc1ccc(C(=O)NC2CCCCC2)cc1`, the “lipid storage change, negative = inhibition” value is 19.6% (inactive) and the cell number change turned out to be -6.85%.

Turning to `CCOc1ccc(S(=O)(=O)N2CCCC(C(=O)NCc3ccncc3)C2)cc1Cl` (centres undefined), the Potency was 1.03 µM (active) and the cell number change was 25.2%. With `O=C(Cc1ccccc1[N+](=O)[O-])NCCc1ccc(F)cc1`, the “lipid storage change, negative = inhibition” value is -14.2% (inactive) and the cell number change was 16.5%.

As to `COc1cc2c(cc1OC)C(c1cccc([N+](=O)[O-])c1)NC(=O)C2` (centres undefined), the “lipid storage change, negative = inhibition” value is 11.9% (inactive) and the cell number change is -2.94%. For `CCC(=O)N1CCN(c2ccc(Cl)cc2NC(=O)c2ccc([N+](=O)[O-])o2)CC1`, the Potency is 5.8 µM (active) and the cell number change was -10.1%.

With `Cc1ccc(C)c(SCC(=O)NCc2ccco2)c1`, the “lipid storage change, negative = inhibition” value is 4.45% (inactive) and the cell number change came out at -4.84%. As to `O=C(COC(=O)CCOc1ccccc1)NCCC1=CCCCC1`, the “lipid storage change, negative = inhibition” value was 10.3% (inactive) and the cell number change came out at 10.9%. In the case of `COc1ccccc1C(=O)N/N=C(\C)CC(=O)Nc1ccc2c(c1)OCCO2`, the Potency was 16.4 µM (active) and the cell number change was 22.4%. Regarding `CSc1cccc(CNC(=O)CC2C(=O)NCCN2CC(C)(C)C)c1` (centres undefined), the “lipid storage change, negative = inhibition” value was 10.7% (inactive) and the cell number change stood at 22%. As to `CC(C)(C)NC(=O)C1CC(=O)N(CCc2ccc(F)cc2)C1` (centres undefined), the outcome was inactive and the cell number change worked out at 23%. With `COc1ccc(C2C(C(=O)c3ccc(C)o3)=C(O)C(=O)N2Cc2cccnc2)cc1OC` (centres undefined), the Potency was 0.13 µM (active) and the cell number change worked out at 1.8%.

Regarding `CC(=O)c1ccc([N+](=O)[O-])c(CS(=O)(=O)c2ccc(Cl)cc2)c1`, the molecule was called inactive and the cell number change is 12.3%. Take `O=C(Cc1c(Cl)cccc1Cl)Nc1ccc(S(=O)(=O)Nc2ncccn2)cc1`: the call was inactive and the cell number change was found to be 17.5%. In the case of `O=C(CCC(=O)OC(C(=O)c1ccccc1)c1ccccc1)Nc1ccccc1` (centres undefined), the Potency was 0.731 µM (active) and the cell number change is -23.6%. Regarding `Cc1cc(C)c(OCC(=O)Nc2nc(-c3ccccn3)cs2)c(C)c1`, the “lipid storage change, negative = inhibition” value was -0.187% (inactive) and the cell number change was found to be 1.77%. On the same counts, the results for `C=CCn1c(SCC(=O)NCc2ccc3c(c2)OCO3)nnc1C1CCCCC1` are -2% (inactive) and -24%.

`CCOc1ccccc1OCC(=O)Oc1ccc(C)c(C)c1`: the “lipid storage change, negative = inhibition” value was 2.5% (inactive) and the cell number change was 18.7%. For `CCCN1CCc2c(sc(NC(=S)NC(=O)c3ccccc3)c2C#N)C1`, the “lipid storage change, negative = inhibition” value is -2.06% (inactive) and the cell number change is 3.88%.

For `Cc1[nH]n(-c2ccccc2)c(=O)c1N=Nc1ccccc1C(=O)N1CCOCC1`, the “lipid storage change, negative = inhibition” value was 12.8% (inactive) and the cell number change was -24.3%. Regarding `COc1ccccc1CNC(=O)CCn1c(=O)[nH]c2ccsc2c1=O`, the “lipid storage change, negative = inhibition” value is 1.06% (inactive) and the cell number change is -12.6%. For `CCOC(=O)C(C)(C)N(Cc1ccc(Cl)cc1)S(=O)(=O)c1ccc(Cl)c([N+](=O)[O-])c1`, the “lipid storage change, negative = inhibition” value was 15.5% (inactive) and the cell number change worked out at 5.39%. Taken in the same sequence, the figures for `N#Cc1ccccc1COC(=O)c1cc(=O)c2ccccc2o1` were -3.23% (inactive) and 7.26%.

With `NC(=O)c1nsc(C(=O)N(CC(=O)NC2CCCCC2)c2ccc(Cl)cc2)c1N`, the Potency was 14.6 µM (active) and the cell number change was -2.56%.

For `CCOC(=O)c1cc(CC)sc1/N=C/c1c(O)ccc2ccccc12`, the “lipid storage change, negative = inhibition” value is 21.6% (inactive) and the cell number change was 1.95%. With `CCCCC(=O)NC(c1ccc(C(C)C)cc1)c1ccc2cccnc2c1O` (centres undefined), the Potency is 18.4 µM (active) and the cell number change is -28.4%. Taken in the same sequence, the figures for `CC(C)Oc1cccc(C(=O)C2CCCN(C(=O)c3ccsc3)C2)c1` (centres undefined) were 18.4 µM (active) and -18.6%. For the molecule `COc1cccc(CNS(=O)(=O)c2ccc3c(c2)CC(C)N3C(=O)C2CC2)c1` (centres undefined), the Potency was 11.6 µM (active) and the cell number change was -26.9%.

`CCN(CC)CCCNC(=O)CSc1nc(-c2ccc(F)cc2)cc(C(F)(F)F)n1`: the outcome was inactive and the cell number change was 4.94%. On to `CCOC(=O)C1CCCN(C(=O)Cc2ccc(C)cc2)C1` (centres undefined), for which the “lipid storage change, negative = inhibition” value was -0.343% (inactive) and the cell number change stood at 14.8%. On to `O=c1[nH]c(C2CCCN(S(=O)(=O)c3ccccc3)C2)nc2c1nnn2Cc1cccc(Cl)c1` (centres undefined), for which the Potency was 2.59 µM (active) and the cell number change stood at 7.14%.
